Bioassay records deposited in PubChem by several laboratories.
CendR NRP1 mod – NRP-1/CendR interaction modulation; AID 602438; actives 0.85% (n = 360,000); O14786; inhibition, % at 25 µM; FAM-RPARPAR peptide binding to NRP-1, fluorescence polarization;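 active = inhibition or corrected inhibition above about 18%, plus a signal ratio from 0.5 to 1.5, limit read from the data, passing the limit was not always enough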
ARNT-TACC3 inh – disrupts binding between human ARNT and TACC3; actives 0.66% (n = 390,000); AlphaScreen His-ARNT PAS-B/GST-TACC3 binding, luminescence; TACC3 fragment carries E629A point mutation; Q9Y6A5; inhibition, % at 9.99 µM;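 active = mean inhibition of replicates at least 50% and at least half of replicates each reaching 50%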;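 note: 0% = complete ARNT plus TACC3 wells and 100% = ARNT alone without TACC3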
ABCB6 inh MLPCN – inhibitors of human ABC transporter ABCB6. K562-ABCB6 porphyrin accumulation, flow cytometry, 1 h; hits give low values. fluorescence ratio to DMSO, % at 10 µM. actives 0.19% (n = 360,000). AID 602162;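 active = fluorescence ratio to DMSO below 75%, the collection mean minus 3 SD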;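 note: signal is porphyrin accumulated inside mitochondria; 100% equals median channel fluorescence of DMSO control wells; lower ratio means ABCB6 inhibition with less porphyrin fluorescence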
Target sequence (Q9NP58 whole entry, looked up): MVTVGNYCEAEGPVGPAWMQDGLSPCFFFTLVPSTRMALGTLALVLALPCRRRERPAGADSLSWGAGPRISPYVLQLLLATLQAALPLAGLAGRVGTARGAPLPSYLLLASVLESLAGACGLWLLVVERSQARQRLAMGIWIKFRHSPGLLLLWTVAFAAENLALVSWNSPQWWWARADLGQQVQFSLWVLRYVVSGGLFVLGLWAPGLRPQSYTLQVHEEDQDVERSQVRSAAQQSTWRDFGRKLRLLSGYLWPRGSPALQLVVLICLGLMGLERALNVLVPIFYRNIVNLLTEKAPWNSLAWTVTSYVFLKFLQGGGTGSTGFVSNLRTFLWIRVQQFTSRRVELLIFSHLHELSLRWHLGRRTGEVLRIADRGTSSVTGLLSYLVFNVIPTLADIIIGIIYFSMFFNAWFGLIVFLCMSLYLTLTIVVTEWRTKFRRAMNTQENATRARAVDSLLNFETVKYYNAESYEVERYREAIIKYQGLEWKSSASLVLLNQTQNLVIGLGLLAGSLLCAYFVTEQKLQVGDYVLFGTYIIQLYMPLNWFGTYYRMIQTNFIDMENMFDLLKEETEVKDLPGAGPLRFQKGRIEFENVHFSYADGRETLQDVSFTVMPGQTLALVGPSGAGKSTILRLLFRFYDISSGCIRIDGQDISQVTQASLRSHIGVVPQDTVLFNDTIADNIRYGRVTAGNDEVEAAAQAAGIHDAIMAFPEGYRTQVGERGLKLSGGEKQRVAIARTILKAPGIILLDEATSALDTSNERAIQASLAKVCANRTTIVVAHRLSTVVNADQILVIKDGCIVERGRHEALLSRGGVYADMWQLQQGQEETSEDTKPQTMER
GSIS activator – primary screen for activators of insulin secretion dependent on glucose, INS-1E cells, GLuc reporter luminescence. INS-1E GLuc reporter insulin secretion, 2-3 h. activation, % at 16.6 µM. actives 0.61% (n = 370,000). AID 743287;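 active = lowest replicate activation of at least 40%, so every replicate reaches that level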;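 note: 0% = median of neutral control wells and 100% = median of IBMX positive control wells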
hiPSC survival – increases survival of single human iPS cells; actives 0.044% (n = 360,000); survival enhancement, % at 20 µM; hiPSC single-cell survival, ATPlite luminescence; 100% = ROCK inhibitor wells, 0% = DMSO; in the data active = survival enhancement above about 18%;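 note: cells exposed to compounds for 16 hours before the ATP read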
* marks the source's active call; other numbers are inactive results; / = no result shown. Sampled rows, rich in hits. Any-hit rate of the full collection: about 1.8%.

SMILES	CendR NRP1 mod	ARNT-TACC3 inh	ABCB6 inh MLPCN	GSIS activator	hiPSC survival
Nc1[nH]c(=O)nc(Nc2ccccc2)c1N=O	-5.6	27.7*	97.0	8.3	-0.1
CCOC(=O)Cc1nnc(NC(=O)C(CC)Sc2nc(C)cc(=O)[nH]2)s1 (stereo not given)	-4.5	45.5*	101.0	/	-1.9
CC1(c2ccccc2)NC(=O)N(CC(=O)NNC(=O)c2ccccc2)C1=O (stereo not given)	5.1	/	94.0	5.5	0.3
CO[C@H]1CN(C)C(=O)c2cc(NC(C)=O)ccc2OC[C@H](C)N(Cc2nccs2)C[C@H]1C	/	-5.1	/	9.2	/
COc1cc(OC)c2ccc(=O)oc2c1C(CCN1CCCC1)c1ccc(N(C)C)cc1 (stereo not given)	13.6	14.6	99.0	18.0	-1.5
O=S(=O)(Nc1ccc(Br)cc1)c1cccc(NS(=O)(=O)c2cccs2)c1	20.6*	-3.7	98.0	-39.0	0.4
O=C(Cc1cccnc1)N1CC2(C1)[C@H](c1ccccc1)[C@@H](CO)N2C(=O)C1CCC1	/	/	/	-10.6	/
O=C(OCc1ccccc1)/C(=C/c1ccc(Cl)cc1)NC(=O)c1ccccc1Cl	-12.4	-1.4	102.0	69.8*	0.9
O=C(O)c1ccc2c(c1)[C@@H]1C=CC[C@@H]1[C@H](c1ccccn1)N2	32.5*	-5.0	103.0	/	4.8
C[C@@H]1CN([C@H](C)CO)C(=O)Cc2cc(NC(=O)Cc3cn(C)c4ccccc34)ccc2O[C@@H]1CN(C)Cc1ccc(Cl)c(Cl)c1	/	/	/	3.1	/
CCOc1ccc(/C=C/C(=O)N(CC)CC(=O)Nc2ccc3c(c2)OCCO3)cc1OC	-15.5	-7.2	99.0	4.8	0.1
Cn1c(=O)oc2cc(S(=O)(=O)Nc3ccccc3O)ccc21	34.9*	-0.9	92.0	4.6	0.1
CCCCCCCCCn1c2c(c(=N)c3c1CCC3)CCCC2	7.2	9.4	104.0	/	-0.3
Cc1ccc(N(C(=O)CCC(=O)Nc2cc(C)on2)C(C(=O)NC2CCCC2)c2cccs2)cc1 (stereo not given)	3.3	-5.0	94.0	/	-2.3
CC(C)(O)[C@@H]1CC(=O)[C@]2(C)[C@H](CC[C@@]3(C)[C@H](c4ccoc4)OC(=O)[C@H]4O[C@]432)[C@@]1(C)/C=C\C(=O)O	26.5*	-2.3	94.0	-3.9	-0.7
CCCC(=O)N1C[C@H]2[C@@H](c3ccccc31)[C@H](CO)N2C(=O)CC1CC1	/	4.9	/	10.6	/
O=C(c1cccnc1)N1CCCCN2[C@H](CO)[C@H](c3ccc(C#Cc4ccccc4)cc3)[C@H]2C1	/	4.4	/	/	/
O=C(NCCN1CCN(C(=O)c2ccccc2Cl)CC1)C(=O)NCc1ccccc1	6.2	3.6	99.0	159.8*	0.0
COc1cccc(C(=O)OCCCOC(=O)c2cccc(OC)c2OC)c1OC	4.6	-2.5	95.0	41.9*	0.4
Cc1ccccc1C(=O)Nc1cccc(C(=O)N/N=C/c2ccccn2)c1	0.1	45.6*	96.0	-2.1	1.3
C=CCn1c(SCC(=O)Nc2ncc(Cc3ccc(Br)cc3)s2)nnc1-c1ccncc1	23.4*	-61.3	105.0	9.4	-0.7
CCc1ccc2c(c1)NC(=O)C2(C)Cc1ccc(F)cc1 (stereo not given)	7.0	/	98.0	-16.5	-0.7
CCCNC(=O)N1CC2(C1)[C@H](c1ccccc1)[C@@H](CO)N2C(=O)c1ccncc1	/	/	/	15.0	/
COCCN(C(=O)CNC(=O)c1cccs1)C(C(=O)NC1CCCC1)c1cccs1 (stereo not given)	19.4*	/	93.0	/	0.2
COc1ccc(/C=N/NS(=O)(=O)c2ccccc2)cc1OC	-3.6	-1.4	85.0	71.4*	0.1
SMILES	CendR NRP1 mod	ARNT-TACC3 inh	ABCB6 inh MLPCN	GSIS activator	hiPSC survival
CCCN(CCC)C(=O)Cn1c(=O)c2sccc2n2c(=S)sc(-c3ccccc3)c12	42.0*	/	432.0	-2.7	-0.9
O=C(NC(c1ccccc1)c1ccc2ccccc2n1)C1CCN(Cc2ccc(Oc3ccccc3)cc2)CC1 (stereo not given)	20.0*	/	103.0	/	-0.3
O=c1oc2ccc(Br)cc2cc1-c1nc2ccccc2o1	-8.3	2.9	101.0	5.2	-1.2
CC(=O)OCCNc1cc(SCc2ccco2)c2nonc2c1[N+](=O)[O-]	26.9*	9.8	107.0	/	-0.1
O=C(C[C@H]1CC[C@H](NC(=O)c2ccccc2)[C@@H](CO)O1)Nc1ccc(-c2ccccc2)cc1	/	-12.2	/	-4.3	/
COc1ccc([C@H]2CC(=O)C=C(c3ccc(-c4ccccc4)cc3)C2)cc1OC	-4.7	-3.4	98.0	3.2	2.6
CCN(CC)c1ccc(C(=O)NNC(=O)CCNC(=O)c2ccccc2)cc1	-0.5	2.7	97.0	/	-0.6
COc1ccc(CNC(=O)c2cc(-c3ccc(OC)c(OC)c3)on2)cc1	9.0	-15.6	93.0	78.0*	-1.6
CCOc1ccc(C(=O)O)cn1	4.5	-25.2	97.0	2.8	-1.7
CCC(=O)N1CC2(C1)[C@H](c1ccccc1)[C@@H](CO)N2CC1CC1	/	/	/	10.1	/
COC(=O)CNc1c(-c2ccccn2)nc2ccc(Br)cn12	-4.0	62.2*	99.0	/	-3.6
CCN(c1ccccc1)S(=O)(=O)c1ccc(C(=O)N(CCCN(C)C)c2nc3cc4c(cc3s2)OCO4)cc1	22.5*	21.5	102.0	-42.7	1.9
O=C(c1ccccn1)N1C[C@H]2[C@@H](c3ccccc31)[C@@H](CO)N2C(=O)CC1CC1	/	45.1*	/	13.3	/
O=C(Nc1ccccc1)N1CCCCN2[C@@H](CO)[C@H](c3ccc(C#Cc4ccccn4)cc3)[C@@H]2C1	/	6.5	/	-19.2	/
COc1ccc2c3c(n(C)c2c1)[C@H](CO)N(C)CC31CCN(S(=O)(=O)c2cn(C)cn2)CC1	/	/	/	16.9	/
CCCNC(=O)Nc1ccc2c(c1)C(=O)N(C)C[C@@H](OC)[C@H](C)CN(C(=O)c1ccccc1F)[C@@H](C)CO2	/	-3.2	/	0.6	/
COc1ccc(C(=O)C2CCCN(C(=O)c3c4c(nn3C)CCCC4)C2)cc1F (stereo not given)	17.4	0.8	136.0	4.2	0.4
COc1ccc(NC(=O)Cn2nnc(C(N)=O)c2N)c(OC)c1	32.8*	-10.6	92.0	9.4	2.3
Cc1cccc(NC2=C/C(=N/S(=O)(=O)c3cccs3)c3ccccc3C2=O)c1	6.8	-6.2	105.0	-26.4	-3.4
C[C@H]1C/C=C\C[C@@H](c2ccc3c(c2)OCO3)NC(=O)[C@H](c2ccccc2)CC(=O)N1	/	/	/	-3.1	/
CC(=NNc1nc2ccccc2o1)c1ncccn1	-0.2	62.1*	93.0	-6.5	10.3
O=C(Nc1ccc(Cl)cc1)N[C@@H]1CC[C@H](CCNC(=O)c2cc(Cl)cc(Cl)c2)O[C@@H]1CO	/	/	/	-13.3	/
Cc1cnc(C=NNC(N)=S)c2cccc(N)c12	25.8*	19.3	104.0	-7.4	-2.6
O=C(O)c1nnsc1-c1csnn1	-1.7	-3.7	99.0	22.4	-1.0
CO[C@@H]1CN(C)C(=O)c2ccc(NC(=O)C3CCOCC3)cc2OC[C@H](C)N(C(=O)c2ccccc2)C[C@@H]1C	/	-7.8	/	7.9	/
CCCCCc1cc(=O)oc2c(C(CCN3CCCC(C)C3)c3ccc(OC)cc3)c(OC)cc(OC)c12 (stereo not given)	4.6	14.2	94.0	339.0*	-3.2
COc1cccc(NC(=S)NNC(=O)Cn2nc([N+](=O)[O-])cc2C)c1	29.7*	8.1	100.0	-19.4	-1.5
